Calls of active or inactive are those of the source.

Assay [1] is described as follows: small molecules captured by biotinylated probe aFSTL3 – biochemical, small-molecule microarray, fluorescence 635/667, stem cell growth factor project, primary screen (AID 1064).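 Also: measures binding of the biotinylated anti-FSTL3 antibody to printed compounds.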 Particulars: higher = more signal.
Assay [2] is described as follows: binders from COS7 lysate, DM2A8 probe, primary screen, torsin A project, cell lysate, small-molecule microarray, fluorescence 635/667 (AID 1065). Particulars: higher = more signal, COS7 lysate expressing mutant human TOR1A.
A short description of assay [3]: small molecules captured by biotinylated probe aFGF2 – biochemical, small-molecule microarray, fluorescence 635/667, stem cell growth factor project, primary screen (AID 1067).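 Also: measures binding of biotinylated aFGF2 protein to printed compounds on slides; z-score merges feature fluorescence and signal-to-noise across triplicate slides.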 Particulars: higher = more signal.
Assay [4] can be described thus: small molecules captured by biotinylated probe aFGF10 – biochemical, small-molecule microarray, fluorescence 635/667, stem cell growth factor project, primary screen (AID 1071).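 Also: score merges 667 nm spot intensity and signal to noise from triplicate slides.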 Particulars: higher = more signal.
Assay [5] has as its target Neurogenic locus notch homolog protein 2 (Homo sapiens) (UniProt Q04721). Nature of the assay: small molecules binding Notch2 protein – biochemical, small-molecule microarray, 635 nm fluorescence, stem cell growth factors, primary screen (AID 1073). Particulars: higher = more signal.
The target in assay [6] is Pro-neuregulin-1, membrane-bound isoform (Homo sapiens) (UniProt Q02297). The assay is described as follows: small molecules binding neuregulin-1 protein – biochemical, small-molecule microarray, fluorescence 635/667, psychiatric disease protein project, primary screen (AID 1075).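 Also: score combines 667 nm spot fluorescence with signal to noise.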 Particulars: NRG1 binding, 635 nm fluorescence, higher = more signal.
Chain of Pro-neuregulin-1, membrane-bound isoform (Homo sapiens) (Q02297 whole entry, looked up, the tested form may be a part, canonical isoform): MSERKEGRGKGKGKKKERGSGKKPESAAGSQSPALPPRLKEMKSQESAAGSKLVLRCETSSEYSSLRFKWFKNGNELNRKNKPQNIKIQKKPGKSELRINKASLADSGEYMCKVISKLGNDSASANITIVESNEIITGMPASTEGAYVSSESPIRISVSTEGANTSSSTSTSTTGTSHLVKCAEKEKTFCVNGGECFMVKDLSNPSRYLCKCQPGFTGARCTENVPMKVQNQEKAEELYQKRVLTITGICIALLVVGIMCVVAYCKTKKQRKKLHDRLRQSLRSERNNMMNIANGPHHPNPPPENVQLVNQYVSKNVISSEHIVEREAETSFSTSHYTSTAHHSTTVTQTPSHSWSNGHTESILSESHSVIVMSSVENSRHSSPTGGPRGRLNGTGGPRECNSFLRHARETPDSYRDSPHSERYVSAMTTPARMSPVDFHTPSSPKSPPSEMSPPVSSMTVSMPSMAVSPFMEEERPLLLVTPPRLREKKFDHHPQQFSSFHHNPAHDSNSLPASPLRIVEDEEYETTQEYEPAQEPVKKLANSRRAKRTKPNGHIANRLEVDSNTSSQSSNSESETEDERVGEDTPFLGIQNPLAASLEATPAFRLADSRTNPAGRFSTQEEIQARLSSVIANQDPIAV
In assay [7] the test system is Neuregulin-1 EGF-like domain. Nature of the assay: small molecules binding NRG1 EGF domain – biochemical, small-molecule microarray, 635 nm fluorescence, primary screen (AID 1081).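 Also: binding of the protein to compounds printed on small-molecule microarray slides.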 Particulars: higher = more signal.
Assay [8] can be described thus: FRG1 expression reporter modulators in myotubes – cell-based, C2C12 myotubes, firefly/Renilla luciferase, luminescence, FRG1 inhibition for FSHD, primary screen (AID 1084). Particulars: FRG1 promoter luciferase, higher = more signal, called active from +8 up or from −8 down.
Assay [9] can be described thus: small molecules captured by biotinylated probe aFST – biochemical, small-molecule microarray, fluorescence 635/667, stem cell growth factor project, primary screen (AID 1086).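 Also: score merges 667 nm fluorescence with signal-to-noise of each printed compound spot.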 Particulars: higher = more signal.
Assay [10] can be described thus: binders of probe aHhip on microarray, primary screen, stem cell growth factor project, biochemical, small-molecule microarray, fluorescence 635/667 (AID 1087).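 Also: score merges spot fluorescence at 667nm with spot signal to noise ratio.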 Particulars: higher = more signal.

Chain of Neurogenic locus notch homolog protein 2 (Homo sapiens) (Q04721 whole entry, looked up, canonical isoform): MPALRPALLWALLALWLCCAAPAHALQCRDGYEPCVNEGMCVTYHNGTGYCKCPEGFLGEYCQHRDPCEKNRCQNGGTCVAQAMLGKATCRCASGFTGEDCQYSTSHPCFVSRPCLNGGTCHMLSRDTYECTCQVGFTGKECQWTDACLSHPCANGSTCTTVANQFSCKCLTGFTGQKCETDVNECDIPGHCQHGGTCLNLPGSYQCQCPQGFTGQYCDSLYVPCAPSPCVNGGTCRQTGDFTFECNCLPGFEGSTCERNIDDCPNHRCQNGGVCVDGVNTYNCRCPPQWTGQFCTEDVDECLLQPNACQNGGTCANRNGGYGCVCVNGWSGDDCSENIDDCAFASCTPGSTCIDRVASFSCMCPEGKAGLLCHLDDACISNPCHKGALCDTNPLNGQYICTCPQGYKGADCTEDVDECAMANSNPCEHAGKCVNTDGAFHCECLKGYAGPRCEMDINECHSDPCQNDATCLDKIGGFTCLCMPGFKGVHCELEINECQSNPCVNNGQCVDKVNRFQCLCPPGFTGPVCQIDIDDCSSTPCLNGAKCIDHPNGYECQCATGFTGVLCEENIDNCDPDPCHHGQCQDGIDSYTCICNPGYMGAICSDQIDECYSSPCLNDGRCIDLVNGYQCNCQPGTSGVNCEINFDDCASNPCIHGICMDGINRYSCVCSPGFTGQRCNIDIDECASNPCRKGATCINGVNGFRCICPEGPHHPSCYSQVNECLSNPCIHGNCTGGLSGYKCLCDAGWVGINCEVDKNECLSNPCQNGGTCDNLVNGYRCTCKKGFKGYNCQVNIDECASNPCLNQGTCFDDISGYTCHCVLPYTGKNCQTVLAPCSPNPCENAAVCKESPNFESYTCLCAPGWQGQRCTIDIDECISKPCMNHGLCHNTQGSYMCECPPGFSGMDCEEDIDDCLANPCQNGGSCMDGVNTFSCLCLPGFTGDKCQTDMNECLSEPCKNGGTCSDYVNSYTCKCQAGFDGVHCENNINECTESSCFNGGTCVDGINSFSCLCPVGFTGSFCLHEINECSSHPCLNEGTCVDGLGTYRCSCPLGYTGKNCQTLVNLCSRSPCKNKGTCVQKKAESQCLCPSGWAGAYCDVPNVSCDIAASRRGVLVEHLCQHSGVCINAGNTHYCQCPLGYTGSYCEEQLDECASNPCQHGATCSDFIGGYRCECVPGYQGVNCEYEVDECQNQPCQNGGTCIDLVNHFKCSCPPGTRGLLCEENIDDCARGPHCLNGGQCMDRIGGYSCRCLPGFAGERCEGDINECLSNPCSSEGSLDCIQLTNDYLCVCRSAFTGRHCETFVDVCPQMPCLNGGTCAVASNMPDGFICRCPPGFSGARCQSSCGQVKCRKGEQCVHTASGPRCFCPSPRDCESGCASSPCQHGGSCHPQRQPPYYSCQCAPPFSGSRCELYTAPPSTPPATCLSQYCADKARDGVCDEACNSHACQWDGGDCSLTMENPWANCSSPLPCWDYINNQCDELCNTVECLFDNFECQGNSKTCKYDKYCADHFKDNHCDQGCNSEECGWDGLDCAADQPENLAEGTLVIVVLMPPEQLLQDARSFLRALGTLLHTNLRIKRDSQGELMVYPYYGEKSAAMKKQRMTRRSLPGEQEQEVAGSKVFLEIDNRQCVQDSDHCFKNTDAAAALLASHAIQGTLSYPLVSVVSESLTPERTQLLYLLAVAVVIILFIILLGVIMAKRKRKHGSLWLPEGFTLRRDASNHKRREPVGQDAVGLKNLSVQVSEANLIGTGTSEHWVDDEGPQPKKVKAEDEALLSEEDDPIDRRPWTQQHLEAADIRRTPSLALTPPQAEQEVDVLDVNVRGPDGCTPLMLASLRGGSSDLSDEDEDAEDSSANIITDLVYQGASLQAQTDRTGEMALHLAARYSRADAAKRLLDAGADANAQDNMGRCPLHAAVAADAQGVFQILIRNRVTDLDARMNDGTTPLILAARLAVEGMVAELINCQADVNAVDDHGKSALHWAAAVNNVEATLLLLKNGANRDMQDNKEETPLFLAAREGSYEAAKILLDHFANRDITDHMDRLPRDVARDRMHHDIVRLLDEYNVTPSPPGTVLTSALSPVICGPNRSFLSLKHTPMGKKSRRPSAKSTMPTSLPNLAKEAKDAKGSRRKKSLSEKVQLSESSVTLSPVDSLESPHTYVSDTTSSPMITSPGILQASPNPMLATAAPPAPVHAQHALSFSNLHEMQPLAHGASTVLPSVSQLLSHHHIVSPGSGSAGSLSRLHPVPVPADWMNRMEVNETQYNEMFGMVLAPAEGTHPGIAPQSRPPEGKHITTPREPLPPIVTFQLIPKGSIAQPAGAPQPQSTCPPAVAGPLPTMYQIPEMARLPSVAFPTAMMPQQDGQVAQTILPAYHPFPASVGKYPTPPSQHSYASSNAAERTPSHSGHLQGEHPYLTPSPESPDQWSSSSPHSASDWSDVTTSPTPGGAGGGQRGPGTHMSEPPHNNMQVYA

Take `COc1ccc([Si](C)(C)[C@@H]2[C@@H](CCO)O[C@]3(C(=O)N(Cc4ccc(N5C(=O)COc6ccccc65)cc4)c4ccccc43)[C@H]2C)cc1`: the composite z-score in assay [1] is -0.0069; in assay [2], 0.408; in assay [3], -0.0474; in assay [4] it was 1.24; in assay [5] it was 1.18; in assay [6], 1.01. Also, the values for the composite z-score in assay [7], in assay [9] and in [10] were 1.17, 0.288 and 0.0373, respectively. Moreover, the z-score in assay [8] is -2.74 (inactive).

Regarding `COCCOC(=O)N1C(=O)[C@@]2(c3cc(C#CC4=CCCCC4)ccc31)[C@H](C(N)=O)[C@H]1C(=O)O[C@H](c3ccccc3)[C@H](c3ccccc3)N1[C@@H]2c1ccc(OCCO)cc1`, the composite z-score in assay [1] is -0.809; in assay [2], 0.897; in assay [3] it was -0.0009; in assay [4], 0.806; in assay [5], 0.254; in [6], 0.514. Moreover, the composite z-score in [7] was 1.19; in [9] it was -0.335; in assay [10], -0.237. Also, the z-score in assay [8] was -0.408 (inactive).

Take `C=CCNC(=O)[C@H]1[C@@H]2C(=O)O[C@@H](c3ccccc3)[C@@H](c3ccccc3)N2[C@@H](c2ccc(OCCO)cc2)[C@]12C(=O)N(C(=O)OCCOC)c1ccccc12`: the composite z-score is -0.268 in [1]; 0.847 in assay [2]; 0.0732 in assay [3]; 0.591 in assay [4]; 1.45 in assay [5]; 1.53 in [6]. For the same compound, the composite z-score in assay [7] was 1.38; in assay [9] it was 0.854; in [10], 0.251. Besides, the z-score in [8] is -2.56 (inactive).

For `O=C(c1ccccc1)N1Cc2ccccc2[C@@H]2OC(c3ccc(OCCCO)cc3)=N[C@]2(Cc2ccccc2)C1=O`, the composite z-score is -0.0231 in assay [1]; 0.483 in [2]; 0.0462 in assay [3]; 0.158 in assay [4]; 0.649 in assay [5]; 1.32 in assay [6]. The composite z-score in assay [7] is 1.24; in [9], -0.171; in assay [10] it was -0.208. Moreover, the z-score in assay [8] is -1.05 (inactive).

As for `COCCCNC(=O)C1N=C(c2ccc(OCCCO)cc2)N(c2ccccc2)O1` (stereo not given), the composite z-score is -0.39 in assay [1]; 0.461 in assay [2]; 0.0038 in [3]; 0.848 in [4]; 0.872 in assay [5]; 0.124 in assay [6]. Besides, the composite z-score in assay [7] is 0.609; in [9], 0.504; in [10], 0.0176. Further, the z-score in assay [8] is 3.02 (inactive).

On to `COC(=O)[C@@]1(Cc2ccc(OC)cc2)[C@H]2c3cc(C(=O)N(C)C)n(Cc4cccc5ccccc45)c3C[C@H]2CN1C(=O)c1ccccc1`, for which the composite z-score was -0.193 in assay [1]; 1.16 in assay [2]; 0.118 in [3]; 1.15 in assay [4]; 1.27 in assay [5]; 1.79 in [6]. Moreover, the composite z-score in assay [7] is 1.36; in [9], 1.33; in assay [10] it was 0.534. The z-score in [8] is 0.189 (inactive).

On to `COCCOC(=O)N1C(=O)[C@@]2(c3cc(C#Cc4ccc(OC)cc4)ccc31)[C@H](c1ccccc1OCCO)N1[C@H](c3ccccc3)[C@H](c3ccccc3)OC(=O)[C@H]1[C@@H]2C(=O)N1CCN(c2ncccn2)CC1`, for which the composite z-score in assay [1] is -0.173; in assay [2], 0.489; in [3], -0.0336; in assay [4], 0.619; in assay [5], 0.568; in [6], 0.4. Moreover, the values for the composite z-score in assay [7], in assay [9] and in assay [10] were 1.23, 0.172 and -0.0618, respectively. Moreover, in assay [8], the z-score was -1.23 (inactive).

For the compound `COC(=O)[C@@]1(Cc2ccccc2)[C@H]2c3cc(C(=O)N4CCCC4)n(Cc4nc5ccccc5[nH]4)c3C[C@H]2CN1C(=O)c1ccccc1`, the composite z-score in assay [1] was 1.19; in assay [2], 0.74; in [3] it was -0.0879; in assay [4] it was 0.115; in [5], 1.72; in [6] it was 2.07. Also, the composite z-score in [7] was 0.807; in [9] it was 1.65; in assay [10] it was 0.507. In [8], the z-score was 2.63 (inactive).

For the compound `C=CC[C@@]1(C(=O)NCc2ccccc2)N=C(c2ccc(OCCCO)cc2)O[C@@H]1c1ccccc1N=[N+]=[N-]`, the composite z-score in [1] worked out at 0.127; in assay [2], 0.852; in assay [3], 0.071; in [4] it was 0.942; in assay [5], 1.44; in assay [6], 1.74. The composite z-score in assay [7] worked out at 1.27; in assay [9], 1.31; in [10], 0.111. The z-score in assay [8] was 0.206 (inactive).

On to `CCCCc1cn(C[C@H](Cc2ccccc2)NC(=O)N[C@H](CO)CCc2oc(C(C)=O)c(C(=O)OC)c2C(=O)OC)nn1`, for which the composite z-score is -0.422 in assay [1]; 0.651 in assay [2]; -0.166 in assay [3]; 0.864 in assay [4]; 1.56 in [5]; 0.979 in assay [6]. The composite z-score in [7] was 1.32; in assay [9] it was 0.839; in [10] it was -0.0994. The z-score in assay [8] was 0.833 (inactive).

Take `O=C1OCCC=C[C@H]2OC34C=CCN(CCN5CCOCC5)C(=O)[C@H]3N(CCCCCCO)C(=O)[C@@H]4C12` (stereo not given in full): the composite z-score is -0.174 in assay [1]; -0.352 in assay [2]; -0.147 in [3]; 0.0933 in assay [4]; -0.849 in assay [5]; -0.0296 in assay [6]. Moreover, the figures for the composite z-score in [7], in [9] and in assay [10] were 0.988, -0.235 and -0.169, respectively. Moreover, the z-score in assay [8] was -0.263 (inactive).

Consider `CCCN1C(=O)[C@]2(CCS(=O)(=O)c3ccccc3)N=C(c3ccc(OCCCO)cc3)O[C@@H]2c2ccccc21`, for which the composite z-score in assay [1] was 0.375; in assay [2], -0.212; in assay [3], -0.0027; in assay [4] it was 0.572; in assay [5] it was 0.58; in assay [6], 1.28. The composite z-score is 1.27 in [7], 0.458 in [9] and -0.0645 in [10]. Also, the z-score in [8] was -0.775 (inactive).

For `CC(CO)N1C(=O)[C@@H]2C3C(=O)OCCC/C=C\[C@H]3OC23C=CCN(c2ccc4ccccc4c2)C(=O)[C@@H]13` (stereo not given in full), the composite z-score in assay [1] was 0.122; in assay [2], -0.933; in assay [3], -0.118; in assay [4], -0.594; in assay [5] it was -0.874; in [6], 0.168. Moreover, the composite z-score in assay [7] was 1.26; in assay [9], -0.576; in assay [10] it was -0.0994. Also, the z-score in assay [8] is -0.775 (inactive).

On to `[N-]=[N+]=NCc1ccccc1[C@@H]1OC(c2ccc(OCCCO)cc2)=N[C@]1(CCS(=O)(=O)c1ccccc1)C(=O)NCCN1CCOCC1`, for which the composite z-score in [1] turned out to be 0.21; in assay [2], 0.631; in [3], 0.269; in assay [4], 0.918; in assay [5], 1.65; in assay [6], 1.99. Besides, the composite z-score in assay [7] came to 1.31; in assay [9] it was 1.87; in [10], 0.156. In assay [8], the z-score is 1.97 (inactive).

Turning to `COCCOC(=O)N1C(=O)[C@@]2(c3cc(C#CC4=CCCCC4)ccc31)[C@H](C(=O)Nc1nc3ccccc3s1)[C@H]1C(=O)O[C@H](c3ccccc3)[C@H](c3ccccc3)N1[C@@H]2c1ccccc1OCCO`, the composite z-score in assay [1] was determined as 0.346; in assay [2], 0.189; in assay [3] it was 0.0871; in [4], 0.77; in assay [5], 1.49; in assay [6] it was 1.15. The composite z-score in assay [7] was 1.08; in [9], 0.965; in assay [10], 0.463. The z-score in assay [8] was 1.29 (inactive).
